Results filed as inconclusive are left out. A call without a number means that no potency is given here. Activity calls are given as the source filed them. Calls follow the shape of the full dose curve.
Test: qHTS for Inhibitors of Cell Surface uPA Generation: Wild-type Protective Antigen (WT-PrAg) Counterscreen for Cherry-picked Compounds
Settings: cells, WT protective antigen toxicity counterscreen; series mostly up to 115 µM
Potency is read from the fitted curve at half-maximal effect.

Compound	Potency
COc1ccccc1NC(=O)N1C[C@@H]2C[C@@H](C1)c1cccc(=O)n1C2	inactive
Cc1ccc(S(=O)(=O)NCC(=O)OC(C)C(=O)NCc2ccc3c(c2)OCO3)cc1 (stereo not given)	inactive
Cc1cccc(NC(=O)C2CCCN(S(=O)(=O)c3ccc4[nH]c(=O)ccc4c3)C2)c1 (stereo not given)	inactive
Cn1cc(SCC(=O)Nc2nccs2)c2ccccc21	inactive
COc1ccccc1C(=O)Nc1cccc(C(=O)c2ccccc2)c1	inactive
CC(CCc1ccccc1)NC(=O)c1ccc(NC(=O)c2cccc(Br)c2)cc1 (stereo not given)	inactive
C#CCN1C=C(C(=O)OCC)C(C)NS1(=O)=O (stereo not given)	inactive
COCCNC(=O)C(c1c[nH]c2ccccc12)N(C(=O)c1snc(C(N)=O)c1N)c1cccc(OC)c1 (stereo not given)	inactive
CC(C)C(=O)Nc1nnc(SCc2cccc(F)c2)s1	inactive
COC(=O)CSc1nc(N2CCOCC2)c2c(c1C#N)CCCC2	inactive
CSc1nc(-c2ccccc2)nc(C(Cl)Cl)n1	inactive
CCOc1ccc(OCC)c(NC(=O)c2ccc(CNc3c(N4CCCC4)c(=O)c3=O)cc2)c1	inactive
COC(=O)CCSCC(=O)N1N=C(c2ccc(OC)cc2)CC1c1cccc(OC)c1OC (stereo not given)	inactive
Cc1ccc(/C=N/NC(=O)c2ccc3nc[nH]c3c2)s1	inactive
COc1ccc(C(=O)NCCCN2CCOCC2)cc1	inactive
COc1ccccc1N1CCN(C(=O)CCC(=O)N2CCN(c3ccc(F)cc3)CC2)CC1	inactive
CS(=O)(=O)c1ccc(Cl)c(NC(=O)COC(=O)CNC(=O)c2cccs2)c1	inactive
CC1CCN(C2=C(NS(=O)(=O)c3ccc(Br)cc3)C(=O)c3ccccc3C2=O)CC1	inactive
CCc1ccc(S(=O)(=O)NCCc2cn3cccc(C)c3n2)s1	inactive
CCOc1ccc(C(=O)NCC(=O)N2CCN(C/C=C/c3ccccc3)CC2)cc1OCC	inactive
Cc1c(NC(=S)Nc2ccc(Cl)cc2)c(=O)n(-c2ccccc2)n1C	inactive
O=C(COC(=O)Cn1cnc2ccccc21)NCc1ccc(F)cc1	inactive
COc1cc(OC)cc(C(=O)NC(C(=O)Nc2ccc3c(c2)CCC3)C(C)C)c1 (stereo not given)	inactive
COc1cc(/C=N/NC(=O)c2cc(-c3ccco3)nc3ccccc23)cc(OC)c1O	inactive
COc1ccc(C2=NOC(CNC(N)=S)C2)cc1 (stereo not given)	inactive

Compound	Potency
COc1ccc(S(=O)(=O)c2c(O)c3ccc(C(=O)Nc4ccccc4)cc3[nH]c2=O)cc1	inactive
Cc1cccc(NC(=O)c2cc3c(=O)n4ccccc4nc3s2)c1	inactive
COc1ccc(N2CCN(S(=O)(=O)c3ccc4c(c3)NC(=O)CS4)CC2)cc1	inactive
COc1ccc(CCNC(=O)COC(=O)CNS(=O)(=O)c2ccc(SC)c([N+](=O)[O-])c2)cc1	inactive
CCc1ccc(N2CC(C(=O)Nc3ccc4c(c3)OCO4)CC2=O)cc1 (stereo not given)	inactive
CCOc1cc(C(=O)OCC(=O)c2cc(C)n(CC3CCCO3)c2C)ccc1OCC(=O)N1CCOCC1 (stereo not given)	inactive
O=[N+]([O-])c1ccc(SCc2ccncc2)nc1	inactive
CCOc1cc(N2CCOCC2)c(OCC)cc1NC(=O)c1[nH]c(C)c(C(C)=O)c1C	inactive
CNC(=O)[C@@H]1CCC(=O)N1	inactive
CCOc1ccc(C2(C)CC(=O)N(C)C2=O)cc1 (stereo not given)	inactive
Cc1nc(NC(=O)CSc2nnc(C3CC3)n2C)sc1C(=O)N(C)C	inactive
CC1(C)S[C@@H]2[C@H](NC(=O)C(C(=O)O)c3ccccc3)C(=O)N2[C@H]1C(=O)O (stereo not given in full)	inactive
O=C1OCC/C1=C\c1ccc(O)cc1	inactive
CN(CCC#N)C(=S)Nc1ccc(Oc2ccccc2)cc1	inactive
Cc1nc(SCC(=O)NCCN2C(=O)CSC2=O)nc(C)c1C	inactive
COc1cc(NS(=O)(=O)c2ccc(NC(=S)NC(=O)COc3ccccc3OC)cc2)nc(OC)n1	inactive
C#CCOCCOCCOCCNc1nc(N2CCOCC2)nc(N2CCN(C(=O)[C@H](CCC(=O)O)n3cc([C@@H](N)CCCCN)nn3)CC2)n1	inactive
COc1cc2cc(CN(CCN3CCOCC3)C(=O)Nc3ccc(F)cc3)c(=O)[nH]c2cc1OC	inactive
O=C(Cc1ccc(Cl)cc1)NC(=S)Nc1ccccc1O	inactive
O=C(Nc1cccc(NC(=O)c2ccc(F)cc2)c1)c1ccc(F)cc1	inactive
COc1ccc(C(CNC(=O)C(C)Oc2ccc(Br)cc2)N2CCCC2)cc1 (stereo not given)	inactive
COc1cccc(C(=O)NCC(c2ccco2)N2CCc3ccccc3C2)c1 (stereo not given)	inactive
CCC(C)Sc1nnc(NS(=O)(=O)Cc2ccccc2)s1 (stereo not given)	inactive
O=P1(NCCCl)OCCCN1CCCl (stereo not given)	inactive
Cc1ccc(-n2ncc(C(=O)NC3CC3)c2C2CCN(C(=O)OC(C)(C)C)CC2)cc1	inactive

Compound	Potency
O=S(=O)(NCCc1ccccc1F)c1cccc(S(=O)(=O)N2CCOCC2)c1	inactive
CC1CCC(NC(=O)c2nn(C)c3c2CS(=O)(=O)c2ccccc2-3)CC1 (stereo not given)	inactive
Cc1ccc(C)c(-c2ccc(=O)n(Cc3c(F)cccc3Cl)n2)c1	inactive
C[N+]1(CC(O)c2ccccc2)CCCCCC1 (stereo not given)	inactive
CNC(=S)N1C2CCCC1CC(NC(=O)c1ccc(F)cc1)C2 (stereo not given)	inactive
Cc1cc(N2C(=O)C(O)=C(C(=O)c3ccco3)C2c2ccc(Cl)cc2)no1 (stereo not given)	inactive
CCOCCCn1c(SCC(=O)Nc2oc(C)c3c(C)n[nH]c(=O)c23)nc2ccccc2c1=O	inactive
COc1ccc(N2CC(C(=O)Nc3nnc(SCCC4OCCO4)s3)CC2=O)cc1 (stereo not given)	inactive
C[C@@H](NC(=O)c1nc[nH]c1C(=O)NCc1ccc(CNC(=O)OC(C)(C)C)cc1)c1ccccc1	inactive
CCC(C)C1NC(=O)C2CCCN2C(=O)C(CC(C)C)OC(=O)CCNC(=O)C(C)N(C)C(=O)C(C(C)C)N(C)C1=O (stereo not given)	3.69 µM (active)
COc1ccc(NC(=O)CCNS(=O)(=O)c2ccccc2F)cc1S(=O)(=O)N1CCOCC1	inactive
CS/C(=C\[N+](=O)[O-])Nc1ccccc1	inactive
CN(C)c1cccc(C(=O)N(C)C2CCCN(Cc3ccccc3F)C2)c1 (stereo not given)	23.3 µM (active)
O=C(CCS(=O)(=O)c1ccc2c(c1)NC(=O)CS2)NCCc1ccc(Cl)cc1	inactive
CCCOc1ccc(CC2CCC(=O)NC2=O)cc1 (stereo not given)	inactive
CC(=O)c1c(C)n(-c2ccccc2Br)c2ccc(O)cc12	inactive
CC(=O)NS(=O)(=O)c1ccc(NC(=O)c2cccc(OCc3c(C)noc3C)c2)cc1	inactive
Cc1ccc(S(=O)(=O)NC(=O)Nc2nccs2)cc1	inactive
COc1ccc(CNCCC2(C(C)C)CCOC(C)(C)C2)cc1 (stereo not given)	inactive
O=C(CSc1nnnn1-c1cccc(F)c1)Nc1nc2ccccc2s1	inactive
CCOc1ccc(NS(=O)(=O)c2coc(C(N)=O)c2)cc1	inactive
CC(=O)Oc1ccccc1C(=O)Nc1ccccc1C(=O)N1CCCC1	inactive
CC(C)C1Oc2ccccc2N(CC(=O)NC2CCCCC2)C1=O (stereo not given)	36.9 µM (active)
Cc1[nH]c(=O)[nH]c(=O)c1S(=O)(=O)N1CCCc2ccccc21	inactive
O=C(NC1CCCCC1)C(c1ccco1)N(C(=O)c1csnn1)c1cccc(Cl)c1 (stereo not given)	inactive

Source: PubChem BioAssay AID720518 (National Center for Advancing Translational Sciences (NCATS), 2013)
